# Laboratory results from PubChem BioAssay (NCATS).
# Inconclusive results are not listed. A call without a number means that no potency is given here. Active and inactive are the calls of the source. Calls come from the whole dose curve; as a rule, active = well fitted cell-killing curve with a large enough effect; inconclusive = small, poorly fitted or top-dose-only effect, or effect the other way; inactive = no such curve, though single readings can be large or run the other way.
# Assays:
# [1] = Quantitative High-Throughput drug screen in 47 multiple myeloma cell lines against the NCATS MIPE library collection: INA6_PLB cell viability assay (AID 1918965; note: nearly all actives have a fitted effect of over 55% in size; note: potency is the fitted concentration of half-maximal effect); conditions: INA6 myeloma viability, CellTiter-Glo ATP luminescence, 48 h; series mostly up to 45.8 µM
# Procedure, shortened: (§1)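 Steps: seed 500 cells per well; pin-transfer MIPE 4.0 library; incubate 48 h at 37C, 5% CO2, humidified; add CellTiter-Glo, 5 min room temperature; read luminescence.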
# [2] = Quantitative High-Throughput drug screen in 47 multiple myeloma cell lines against the NCATS MIPE library collection: H1112_PLB cell viability assay (AID 1918967; note: nearly all actives have a fitted effect of over 30% in size; note: potency is the fitted concentration of half-maximal effect); conditions: H1112 myeloma cells viability, ATP luminescence, 48 h; series mostly up to 45.8 µM
# Procedure, shortened: (§2)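 Primary qHTS used for cherry-picking: cells at 500/well, library compounds for 48 h (37C, 5% CO2), luminescent ATP assay.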
# [3] = Quantitative High-Throughput drug screen in 47 multiple myeloma cell lines against the NCATS MIPE library collection: KMS27_JCRB cell viability assay (AID 1918970); conditions: KMS27 myeloma cells, CellTiter-Glo ATP viability, 48 h; series mostly up to 45.8 µM; note: nearly all actives have a fitted effect of over 30% in size; note: potency is the fitted concentration of half-maximal effect
# Procedure, shortened: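 Myeloma cells (500 per well) were exposed to MIPE 4.0 compounds for 48 h at 37 °C, 5% CO2; viability was read as ATP luminescence with CellTiter-Glo, normalized to DMSO-only (100%) and media-only (0%) wells.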
# [4] = Quantitative High-Throughput drug screen in 47 multiple myeloma cell lines against the NCATS MIPE library collection: JJN3_DSMZ cell viability assay (AID 1918966; note: nearly all actives have a fitted effect of over 50% in size; note: potency is the fitted concentration of half-maximal effect); conditions: JJN3 myeloma cells viability, CellTiter-Glo ATP, 48 h; series mostly up to 45.8 µM
# Procedure, shortened: as §2
# [5] = Quantitative High-Throughput drug screen in 47 multiple myeloma cell lines against the NCATS MIPE library collection: Karpas25_ECACC cell viability assay (AID 1918968; note: nearly all actives have a fitted effect of over 35% in size; note: potency is the fitted concentration of half-maximal effect); conditions: Karpas25 myeloma viability, CellTiter-Glo ATP, 48 h; series mostly up to 45.8 µM
# Procedure, shortened: as §2
# [6] = Quantitative High-Throughput drug screen in 47 multiple myeloma cell lines against the NCATS MIPE library collection: KMS12BM_JCRB cell viability assay (AID 1918971); conditions: KMS12BM myeloma viability, CellTiter-Glo ATP, 48 h; series mostly up to 45.8 µM; note: nearly all actives have a fitted effect of over 35% in size; note: potency is the fitted concentration of half-maximal effect
# Procedure, shortened: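 We plated 500 myeloma cells per well, pinned in MIPE 4.0 compounds, and incubated for 48 hours at 37C. ATP was then quantified with CellTiter-Glo, with DMSO and media-only wells defining 100% and 0%.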
# [7] = Quantitative High-Throughput drug screen in 47 multiple myeloma cell lines against the NCATS MIPE library collection: KMS12PE_JCRB cell viability assay (AID 1918972); conditions: KMS12PE myeloma viability, CellTiter-Glo ATP, 48 h; series mostly up to 45.8 µM; note: nearly all actives have a fitted effect of over 30% in size; note: potency is the fitted concentration of half-maximal effect
# Procedure, shortened: as §1
# [8] = Quantitative High-Throughput drug screen in 47 multiple myeloma cell lines against the NCATS MIPE library collection: KMS21BM_JCRB cell viability assay (AID 1918974); conditions: ATP luminescence, 48 h; viability: at 45.8 µM (top of the series) unless noted; note: potency is the fitted concentration of half-maximal effect
# Procedure, shortened: as §2
# [9] = Quantitative High-Throughput drug screen in 47 multiple myeloma cell lines against the NCATS MIPE library collection: KMS20_JCRB cell viability assay (AID 1918973); conditions: CellTiter-Glo ATP, 48 h; series mostly up to 45.8 µM; note: nearly all actives have a fitted effect of over 45% in size
# Procedure, shortened: as §2
compound,measurement,setting,value
CCC(C)N(C)C(=O)c1cc2ccccc2c(-c2ccccc2Cl)n1 (centres undefined),Potency,[1],inactive
same,Potency,[2],inactive
same,Potency,[3],16.6 µM (active)
NCCc1ccc(O)c(O)c1,Potency,[4],20.9 µM (active)
same,Potency,[2],inactive
same,Potency,[5],14.8 µM (active)
same,Potency,[3],16.6 µM (active)
same,Potency,[6],7.43 µM (active)
same,Potency,[7],20.9 µM (active)
COc1ccc(-c2c(-c3ccc(O)cc3O)n[nH]c2C)cc1,Potency,[1],38.2 µM (active)
same,Potency,[5],27 µM (active)
same,Potency,[6],27 µM (active)
COc1cc(Nc2ncc3c(n2)-c2ccc(Cl)cc2C(c2c(F)cccc2OC)=NC3)ccc1C(=O)O,Potency,[4],inactive
same,Potency,[2],inactive
same,Potency,[6],inactive
O=C(O)COCCN1CCN(C(c2ccccc2)c2ccc(Cl)cc2)CC1 (centres undefined),Potency,[4],inactive
same,Potency,[2],inactive
same,Potency,[5],inactive
same,Potency,[6],inactive
same,Potency,[7],inactive
NC(=O)C1CCCc2c1[nH]c1ccc(Cl)cc21 (centres undefined),Potency,[2],inactive
same,Potency,[5],inactive
same,Potency,[6],1.66 µM (active)
same,Potency,[7],14.8 µM (active)
Cc1ccccc1C(OCCN(C)C)c1ccccc1 (centres undefined),Potency,[2],inactive
same,Potency,[5],inactive
same,Potency,[7],inactive
c1ccc([C@H]2CN3CCSC3=N2)cc1,Potency,[5],inactive
same,Potency,[6],inactive
same,Potency,[8],inactive
C[C@]12CC[C@H](O)CC1=CC[C@@H]1[C@H]2CC[C@]2(C)C(c3cccnc3)=CC[C@H]12,Potency,[2],inactive
same,Potency,[6],inactive
same,Potency,[7],inactive
same,Potency,[9],inactive
Cn1cc(-c2ccc3nnc(C(F)(F)c4ccc5ncccc5c4)n3n2)cn1,Potency,[4],0.0264 µM (active)
same,Potency,[5],18.7 µM (active)
same,Potency,[6],23.5 µM (active)
same,Potency,[7],20.9 µM (active)
CC(=O)Oc1ccccc1C(=O)O,Potency,[2],7.43 µM (active)
same,Potency,[5],inactive
same,Potency,[7],inactive
Cc1csc(NC(=O)c2sc3nc4c(c(C(F)(F)F)c3c2N)CCC4)n1,Potency,[2],inactive
same,Potency,[5],1.48 µM (active)
same,Potency,[3],inactive
same,Potency,[6],16.6 µM (active)
Cn1c(=O)c(F)c(Nc2ccc(I)cc2F)c2c(=O)n(C[C@@H](O)CO)cnc21,Potency,[5],13.2 µM (active)
same,Potency,[3],1.87 µM (active)
same,Potency,[7],18.7 µM (active)
CCOc1ccn(-c2ccc(F)cc2)c(=O)c1C(=O)Nc1ccc(Oc2ccnc(N)c2Cl)c(F)c1,Potency,[2],13.2 µM (active)
same,Potency,[5],2.35 µM (active)
COc1ccc(CCN2CCN(CCCc3ccccc3)CC2)cc1OC,Potency,[2],inactive
same,Potency,[6],inactive
same,Potency,[8],3.32 µM (active)
CNC(=O)c1ccc(N2C(=S)N(c3ccc(C#N)c(C(F)(F)F)c3)C(=O)C2(C)C)cc1F,Potency,[2],inactive
same,Potency,[5],18.7 µM (active)
CC1(C)CNc2cc(NC(=O)c3cccnc3NCc3ccncc3)ccc21,Potency,[5],2.09 µM (active)
same,Potency,[7],4.18 µM (active)
CC(C)(C)OC(=O)CN(Cc1ccc(Cl)cc1)Cc1ccc([N+](=O)[O-])s1,Potency,[4],10.5 µM (active)
same,Potency,[3],inactive
same,Potency,[7],inactive
Clc1cccc(Cl)c1NC1=NCCN1,Potency,[2],inactive
same,Potency,[5],inactive
same,Potency,[3],inactive
same,Potency,[7],inactive
CCOC(=O)N[C@@H]1CC[C@@H]2[C@@H](C1)C[C@H]1C(=O)O[C@H](C)[C@H]1[C@@H]2C=Cc1ccc(-c2cccc(F)c2)cn1,Potency,[6],20.9 µM (active)
same,Potency,[7],14.8 µM (active)
CCCc1nn(C)c2c(=O)[nH]c(-c3cc(S(=O)(=O)N4CCN(C)CC4)ccc3OCC)nc12,Potency,[4],18.7 µM (active)
same,Potency,[6],11.8 µM (active)
same,Potency,[7],inactive
